Here are results for 94 compounds from PubChem BioAssay AID2796 (The Scripps Research Institute Molecular Screening Center, 2010).

Hit rate of the full screen: of about 320,000 compounds, about 8,000 (2.5%) were called active. This is one part of a sample in which actives are shown more often than they occur. Values without a mark were called inactive. No stated cut-off is given here; in the data, active means activation above about 47%; inactive means the rest.

This experiment deals with Aryl hydrocarbon receptor (Homo sapiens) (UniProt P35869). In words: AHR activators, primary screen, cell-based, luminescence, luciferase reporter, human (AID 2796).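 Further: 0% = vehicle wells and 100% = reference agonist.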 As to conditions: AHR-responsive luciferase reporter cells, at 5 µM, stronger effect = higher value. For orientation: A reporter such as luciferase makes a cellular process visible.
Sequence of Aryl hydrocarbon receptor (Homo sapiens) (P35869 whole entry, looked up): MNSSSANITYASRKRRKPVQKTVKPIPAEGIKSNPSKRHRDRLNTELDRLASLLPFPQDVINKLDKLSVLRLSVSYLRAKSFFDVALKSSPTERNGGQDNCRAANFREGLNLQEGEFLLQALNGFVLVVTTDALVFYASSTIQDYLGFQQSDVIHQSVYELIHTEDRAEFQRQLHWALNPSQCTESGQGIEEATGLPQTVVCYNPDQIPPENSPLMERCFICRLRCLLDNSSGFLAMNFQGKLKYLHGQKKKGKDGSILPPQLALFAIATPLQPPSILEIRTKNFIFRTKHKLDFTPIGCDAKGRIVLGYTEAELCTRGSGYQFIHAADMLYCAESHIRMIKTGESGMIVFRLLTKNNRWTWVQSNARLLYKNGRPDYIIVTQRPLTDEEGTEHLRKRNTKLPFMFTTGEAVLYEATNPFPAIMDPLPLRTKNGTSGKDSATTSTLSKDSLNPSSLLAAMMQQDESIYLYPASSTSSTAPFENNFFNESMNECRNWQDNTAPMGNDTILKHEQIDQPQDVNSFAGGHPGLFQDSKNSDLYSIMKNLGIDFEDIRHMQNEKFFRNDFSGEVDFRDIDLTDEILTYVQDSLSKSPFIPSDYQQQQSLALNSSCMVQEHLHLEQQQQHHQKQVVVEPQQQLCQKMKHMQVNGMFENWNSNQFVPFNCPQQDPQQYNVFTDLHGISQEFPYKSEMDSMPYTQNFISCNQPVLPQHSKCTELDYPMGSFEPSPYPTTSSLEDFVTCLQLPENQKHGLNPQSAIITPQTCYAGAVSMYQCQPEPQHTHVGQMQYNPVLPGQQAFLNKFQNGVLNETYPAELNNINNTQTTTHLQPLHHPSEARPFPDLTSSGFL
For the compound `CCOC(=O)N1CCC(N2Cc3cccc(C(=O)Nc4ccc(S(=O)(=O)N(CC)CC)cc4)c3C2=O)CC1`, the activation was -1.91%. Next, `COc1ccc2sc(-c3ccc(S(C)(=O)=O)cc3)c(C#Cc3cncn3C)c2c1`: 39.3%; `O=C(Nc1cccc([N+](=O)[O-])c1)c1ccc2c(c1)OCO2`: 14.3%.

Turning to `COc1ccc(-n2c(=S)[nH]c3sc4c(c3c2=O)CCc2ccccc2-4)cc1`, the activation is 8.98%. Consider `CCOc1ccc(NS(=O)(=O)c2ccc(Cl)c(C(=O)N(C)Cc3cccnc3)c2)cc1`, for which the activation is -0.23%. Then `Cc1ccc(C(=O)N/C(=C\c2cccs2)C(=O)NCCc2ccccn2)cc1C`, with 0.25%; and `Cc1c2cnn(CC(=O)NCc3ccccn3)c(=O)c2c(C)n1Cc1ccc(Cl)cc1`, with 1.4%; and `CSc1ncccc1C(=O)Nc1ccc(C)cn1`, with -0.65%. Next, `COCCNC(=O)CSc1nc2c(n1-c1ccccc1)CCCC2`: -0.48%. Next, `Cc1nn(-c2ccccc2)c2[nH]c(C(F)(F)F)cc(=O)c12`: 80.4% (active); `O=c1c2ccccc2c(-c2ccccc2)nn1-c1ccccn1`: 0.2%.

As for `Cc1noc(C)c1CSCC(=O)Nc1ccc(Br)cc1Cl`, the activation was -1.92%.

As for `CCCCNC(=O)Nc1c(C)cc(SC#N)cc1C`, the activation is 3.18%. Take `CCOc1ccc(OCc2cccc(C(=O)N(CC)CC)c2)cc1`: the activation is -5.06%. On to `O=C(CN(c1ccc2c(c1)OCCO2)S(=O)(=O)c1ccccc1)Nc1ccc2c(c1)OCO2`, for which the activation was 79.1% (active). For `CCc1nc(C)cn1S(=O)(=O)c1cc([N+](=O)[O-])ccc1Cl`, the activation was -0.55%. Then `O=C(CCNS(=O)(=O)c1ccccc1)NCCSc1ccc(Br)cc1`, with -0.18%; and `CC(C)CC(=O)NC(=S)Nc1ccc(F)cc1F`, with -1.68%. As to `CCC(=O)/C=C1\Sc2ccccc2N1CC`, the activation is 47.6% (active). For `COc1cccc(CNS(=O)(=O)c2ccc3c(c2)N(C(C)=O)CCS3)c1`, the activation is 7.96%. Then `CCCCNC(=O)C1CCCNC1=O` (centres undefined), with -1.12%.

With `O=C(CC1C(=O)NCCN1Cc1ccc(-c2ccccc2)cc1)NCc1ccncc1` (centres undefined), the activation was 0.69%. Take `O=c1[nH]c(=S)[nH]c2[nH]c(=S)[nH]c12`: the activation was 0%. Next, `CCN1C(=O)/C(=C2\SC(N3CCCCC3)=NC2=O)c2ccccc21`: 22.2%; `Cc1cc(C(=O)NNC(=O)CCC2CCCCC2)c(C)o1`: 1.65%; `CCCc1c(C(=O)O)cnn1-c1ccc(Cl)cc1`: -2.51%. Regarding `CC(=O)c1sc2nc(SCC(=O)N3CCCCC3)[nH]c(=O)c2c1C`, the activation is 15.1%. Regarding `Cc1cc([N+](=O)[O-])c(NC2CCCCC2)c([N+](=O)[O-])c1`, the activation is -4%. For `CCN(CC(=O)Nc1ccc2c(c1)OCO2)S(=O)(=O)c1ccccc1`, the activation was 28.8%. Next, `Cc1sc2ncnc(Sc3nc4ccccc4s3)c2c1C`: 47.2% (active); `Cc1nc2ccccc2n1CC(=O)N/N=C/c1cccnc1`: 2.29%. Next, `c1ccc(-n2nnnc2-c2cccnc2)cc1`: 36.3%; `Cc1occc1C(=O)Nc1cccc(S(=O)(=O)N2CCOCC2)c1`: 3.12%; `FC(F)(F)c1cccc(NC(=S)Nc2cccc(Cl)c2)c1`: 6.14%. Then `Cn1cncc1C#Cc1c(-c2ccsc2)sc2ccccc12`, with 52.7% (active); and `C=CCNc1nc(N)c(C(=C(C#N)C#N)c2ccccc2)s1`, with 5.13%; and `COc1ccc(CCNC(=O)C(=O)NCC2CCNCC2)cc1OC`, with -0.68%.

For `Cc1cc(C)c(NC(=O)CN2CCOCCOCCOCCOCC2)c(C)c1`, the activation was 0.35%.

On to `CC1(C)CC(CC(=O)O)C(=O)O1` (centres undefined), for which the activation was -2.54%. For the compound `CNC(=O)c1c(NC(NC(=O)c2ccco2)C(=O)c2ccc(Cl)cc2)sc2c1CCCC2` (centres undefined), the activation was 1.8%. On to `CCCCc1ccc(NS(=O)(=O)c2cccc(C(=O)N3CCCN(C)CC3)c2)cc1`, for which the activation is -1.46%. With `O=C(CN1CCN(S(=O)(=O)c2cccc(Cl)c2)CC1)N1CCCCC1`, the activation is -1.59%.

As for `CCOC(=O)c1cc2ccccc2n1CC(=O)c1ccccc1`, the activation was 24%. As for `COc1cc(C)ccc1OCC(=O)OCC(=O)c1ccc[nH]1`, the activation was -3.4%.

For `Cc1c(-c2ccccc2)n[nH]c1C(=O)N=Nc1c(O)[nH]c2ccccc12`, the activation is -6.16%. For `Cc1cccc(NC(=O)Nc2ccc3c(c2)OCO3)n1`, the activation is 180% (active). As to `COc1ccc(N2C(=O)c3cccc4cccc(c34)C2=O)nn1`, the activation was 65% (active). Consider `O=C1C(=O)N(c2ccccc2)c2ccccc21`, for which the activation was 0.42%. For `CCCc1cc(-c2nc(-c3ccc(C)cc3)cs2)ccn1`, the activation is 23.7%. As for `Fc1ccc(-c2ccc(NCCN3CCOCC3)nn2)cc1`, the activation is 2.58%.

As to `O=S(=O)(NC1CC1)c1ccc2c3c(cccc13)CC2`, the activation is 1.23%. Then `Cn1c(-c2ccc(C(=O)c3ccccc3)s2)nc2ccccc21`, with -15%; and `CCOC(=O)CSc1ccccn1`, with -0.06%; and `O=C(CN1C(=O)NC2(CCCC2)C1=O)Nc1cc(C(F)(F)F)ccc1N1CCOCC1`, with -0.32%. In the case of `S=C1NC(c2ccccc2)=NCN1c1ccc(Br)cc1`, the activation was 1.57%. `COc1ccc(NC(=O)CNc2cc(S(=O)(=O)N3CCOCC3)ccc2N2CCOCC2)c(OC)c1`: the activation was -1.67%. Then `COc1ccc(CCNC(=O)CCc2cn(C)c3ccccc23)c(OC)c1`, with 48.4% (active).

`COc1cc(NC(=O)COC(=O)c2cnc(C)cn2)c(C)cc1[N+](=O)[O-]`: the activation was 49.4% (active). Then `Cc1ccc(C(=O)NCC(=O)OCC(=O)NC2CCCCCCC2)cc1`, with 0.7%; and `COc1cccc2sc(N(CCCN(C)C)C(=O)C(c3ccccc3)c3ccccc3)nc12`, with -0.96%. Then `O=c1c2c(nc3cc(-c4cccc(Cl)c4)[nH]n13)CCCC2`, with 5.09%; and `O=C(Nc1ncc2c(n1)-c1ccccc1OC2)c1ccc(Cl)cc1`, with 37%; and `Fc1ccc(-c2nnc(CSc3nnc(-c4ccc5c(c4)OCO5)o3)o2)cc1`, with 11.2%.

As to `O=C(Nc1ccc(OC(F)(F)F)cc1)c1ccc2c(c1)no[n+]2[O-]`, the activation was 93.6% (active).

On to `Cc1ccc(OCc2n[nH]c(=S)n2-c2ccccc2)cc1`, for which the activation is 2.23%.

`Cn1cc(CCC(=O)NC2CC2)c2ccccc21`: the activation is 27.1%. Then `Cc1cccc(Nc2nc(-c3ccccc3)cs2)n1`, with 95.5% (active); and `O=C1NC(c2ccccc2)CCC1(Cl)Cl` (centres undefined), with 0.32%; and `CC(=O)C1=C(O)C(=O)N(c2cccnc2)C1c1ccc([N+](=O)[O-])cc1` (centres undefined), with -2.61%. For `C/C(=N\Nc1ncc(Cl)cc1Cl)c1cccs1`, the activation was 1.11%. On to `COCCN1C2=C(COC(C)(C)C2)C(=S)NC1c1ccccc1` (centres undefined), for which the activation was 0.78%.

On to `COC(C[C@@H]1O[C@@H]1C(=O)[C@@H](C)OCc1ccccc1)OC`, for which the activation is -3.27%. Then `Cc1cc(C)nc(SCc2cn3c(C)cc(C)nc3n2)n1`, with 7.09%; and `COc1ccc(-c2nc(-c3ccccc3)no2)c(OC)c1`, with 70.8% (active). For the compound `CCCOc1ccccc1-c1nc(SCCC(=O)O)n[nH]1`, the activation was 10.6%. Take `COc1ccc(OC)c(-n2cc3c(=O)n(C)c(=O)n(C)c3c2)c1`: the activation was 64.9% (active). Next, `CCOc1ccc2[nH]c(C(=O)N/N=C/c3cccc(OC)c3OC)cc2c1`: 33%. In the case of `COc1cc(NC(=O)c2ccc3c(c2)OCO3)ccc1NC(=O)c1cccs1`, the activation is 12.8%. Next, `CC(=O)Nc1cccc(-c2csc(Nc3cccc(C)n3)n2)c1`: 61.1% (active); `CCC1CCCCN1CCNC(=O)c1[nH]c(C)c(C(C)=O)c1C` (centres undefined): 1.61%. Then `COc1cc(NC(=O)c2cc([N+](=O)[O-])ccc2Br)ccc1NC(=O)c1ccco1`, with -4.72%. Then `COC(=O)c1ccc(CNC(=O)c2ccc(S(=O)(=O)N3CCCCCC3)cc2)cc1`, with -0.2%; and `Nc1cccc(CCc2nc3ccccc3[nH]2)c1`, with 6.68%.

Regarding `COCCN(Cc1cc2cc3c(cc2nc1Cl)OCO3)C(=O)c1cccc(C)c1`, the activation was 11.9%. Next, `CC(OC(=O)CCCc1c[nH]c2ccccc12)C(=O)Nc1ccc(S(N)(=O)=O)cc1` (centres undefined): 0.81%; `CC1C(=O)Nc2ccccc2N1C(=O)c1ccc(F)cc1F` (centres undefined): 3.47%; `Cc1nn(Cc2ccccc2Cl)c(C)c1NC(=O)Cn1nc([N+](=O)[O-])c(Cl)c1C`: 0.37%. With `Cc1c(C(=O)NCC(c2ccco2)N2CCCC2)oc2ccc(Cl)cc12` (centres undefined), the activation is 91.5% (active). Turning to `C=CCNC(=S)NNC(=O)c1cc(Cl)ccc1OC`, the activation is 52.7% (active). As for `Cc1cc(=O)oc2cc(NC(=O)C(C)Oc3ccccc3)ccc12` (centres undefined), the activation was 2.24%. As to `CCOc1ccc(C2c3[nH]c4ccccc4c3CCN2Cc2cccn2-c2ncccn2)cc1` (centres undefined), the activation was 26.3%. As for `Cc1ccc(NC2CCCN(C(=O)CCc3cn[nH]c3)C2)cc1C` (centres undefined), the activation was 11.1%. `CCC(C)NC(=O)C1CCCN(C(=O)NC2CCCCC2)C1` (centres undefined): the activation was 2.48%. Regarding `C[C@H](CO)N1C[C@H](C)[C@@H](CN(C)S(=O)(=O)c2ccc(F)cc2)Oc2c(NC(=O)Nc3ccccc3)cccc2C1=O`, the activation is 0.64%.
